Test results from the supplement of paper PMC7724964.

T1: DYNLL2 1-89 Dynein_light (domain begin residue: 1, domain end residue: 89), Q96FJ2
T1 chain: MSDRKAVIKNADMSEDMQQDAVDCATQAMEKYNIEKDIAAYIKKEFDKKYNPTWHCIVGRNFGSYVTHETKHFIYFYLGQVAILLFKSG


How the values were obtained:
[1] = biological target: DYNLL1 1-89 Dynein_light (domain begin residue: 1, domain end residue: 89), P63167; assay: phage ELISA signal ratio (GST-PRM binding over GST background); higher = stronger binding of peptide-phage to the PRM
Method in brief: (§1)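 Human peptide recognition domains were expressed in 96-well plates as fusions to the C-terminus of glutathione S-transferase (GST) and selected against an M13 phage library displaying randomized hexadecapeptides, cysteine-free and glycine-flanked, on the gene-8 major coat protein. Five selection rounds were run, and approximately 48 individual clones from rounds 4 and 5 were tested by phage ELISA. Each value is the ELISA signal on the GST-domain fusion divided by the signal on GST alone. Positive clones were sequenced.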

[2] = biological target: T1, DYNLL2 1-89 Dynein_light (domain begin …; assay: as above
Method in brief: as §1

Chain of DYNLL1 1-89 Dynein_light (domain begin residue: 1, domain end residue: 89), P63167 (P63167 whole entry, the tested form may be a part): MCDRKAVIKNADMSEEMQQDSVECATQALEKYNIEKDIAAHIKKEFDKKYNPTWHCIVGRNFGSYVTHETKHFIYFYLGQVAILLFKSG

Binder	phage ELISA signal ratio [1]	phage ELISA signal ratio [2]
SQTPDEWDWQPGAWIT	19.7	–
SQTDWYDELFSQLVVT	27.9	–
TQTEDWPQRESQPNWM	25.2	–
MSLGTQTDWQEPMWWL	26.8	–
LREMGTQTGEMITDYV	25.8	–
TQTDMNFWHSPWVELV	24.8	–
TQTDAWEMTMLAQQAV	25.2	–
TQTPYDWLYPAATYLT	28	–
VTVGTQWDGFHVDAPI	19.6	–
ISVGTQTDWTEPPQMG	29.1	–
TQTGESEMYFWNHMPK	22.7	–
TQTEFPWEDARLPKQE	28.7	–
TQTEYWVIDMPDWMTI	21.2	–
QQTDDWHVAETGIWLA	–	13.9
GTQTDDTMVYFPREQR	22.8	–
TQTEWLWNWGESAHML	29.8	–
KDFGTQVDFDILHEEE	27.5	–
VQTDWMDWWMPDPFNA	23.6	–
TQTDESMWLWHWPEDH	29.4	–
TQTDLMGDHWPQHKMT	24.5	–
SPTEWVWNWGENAQML	24.1	–
TQTLAWDWYYEFPEMI	24.5	–
SQTEPMPLWSRDAEVT	23.1	–
TQTEEYMQMLWPYQDV	21.3	–
MATQTDWNWGFLQEME	29.1	–
SQTDPTYWFPWEDKWN	28.8	–
TQTEPAWGETGEMTAI	26	–
VDMGTQTEASLLRYSV	33.5	–
EMWTQTTSYDFLQMQG	20.7	–
